# High-throughput results: PubChem, NMMLSC
# Compounds with a hit are over-represented: about 0.92% of the library has one in this group of screens.
# MEP2 TOR yeast = modulators of TOR pathway MEP2-GFP in S. cerevisiae; S. cerevisiae MEP2-GFP strain, flow cytometry GFP, 3 h; 100% = DMSO control level; GFP response vs DMSO, % at 10 µM; actives 0.51% (n = 330,000); AID 2016;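 active = GFP response versus DMSO above a set limit, roughly screen mean plus 3 SD, cut at about 180% in these data; inconclusive = fewer than 70 cells counted for a yeast strain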;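 note: median GFP fluorescence of the barcode-gated MEP2-GFP cells per well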
# RPL19A-GFP yeast = yeast TOR pathway RPL19A-GFP modulation; S. cerevisiae RPL19A-GFP strain, flow cytometry, 3 h; hits give low values; percent response vs DMSO, % at 10 µM; actives 0.3% (n = 330,000); AID 2025;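 active = percent response vs DMSO below 50%; inconclusive = fewer than 70 events counted for the yeast strain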;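 note: median channel GFP fluorescence of the barcoded RPL19A-GFP strain; ratio of sample median GFP to plate DMSO average so 100% = DMSO; lower means less RPL19A-GFP as with rapamycin TOR inhibition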
# AGP1 TOR yeast = modulators of TOR pathway AGP1-GFP in S. cerevisiae; AID 2066; actives 0.02% (n = 320,000); GFP response vs DMSO, % at 10 µM; S. cerevisiae AGP1-GFP multiplex flow cytometry, 3 h; GFP as percent of DMSO wells;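 active = GFP response relative to DMSO above a set limit, near screen average plus 3 SD, cut at about 150% in these data; inconclusive = fewer than 70 cells counted for the yeast strain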;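 note: median GFP channel fluorescence of the gated AGP1 strain per well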
# LAP4 TOR yeast = yeast TOR pathway LAP4-GFP modulation; S. cerevisiae LAP4-GFP multiplex, flow cytometry GFP, 3 h; median GFP as percent of DMSO wells; GFP response vs DMSO, % at 10 µM; actives 0.34% (n = 320,000); AID 2023;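 active = GFP response vs DMSO above a set limit, about the screen mean plus 3 SD, cut at about 150% in these data; inconclusive = under 70 cell events counted for the yeast strain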
# CIT2-GFP yeast = yeast TOR pathway CIT2-GFP modulation; S. cerevisiae CIT2-GFP strain, flow cytometry, 3 h; 100 means same as DMSO wells; GFP response vs DMSO, % at 10 µM; actives 0.065% (n = 320,000);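 active = GFP response relative to DMSO above a set limit, near the screen mean plus 3 SD, cut at about 150% in these data; inconclusive = Fewer than 70 cells measured for a yeast strain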;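 note: ratio of well median GFP fluorescence to mean of DMSO wells on the plate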
# Starred values were filed as active, the others as inactive; i = inactive; ? = inconclusive; / = no result given; + = active, no number; [ ] = dose if it differs, or a comment.
SMILES,MEP2 TOR yeast,RPL19A-GFP yeast,AGP1 TOR yeast,LAP4 TOR yeast,CIT2-GFP yeast
O=C(NCC1CCCO1)c1sc(=S)n2c1[nH]c(=O)c1ccc(C(=O)N3CCCCC3)cc12 (stereo unspecified),206*[may fluoresce violet],42*[may fluoresce violet],?,96,?
CCc1nnc(NC(=O)c2ccc(S(=O)(=O)N(C)Cc3ccccc3)cc2)o1,113,92,101,186*,95
COc1ccccc1OCCCCCc1c(C)n[nH]c1C,108,102,95,104,91
CCc1nc(NC(=O)c2sc(C)nc2C)sc1C(=O)OC,109,100,91,97,97
COc1ccc(N(CC(=O)NCc2ccc(F)cc2)C(=O)CCC(=O)Nc2ccccn2)cc1,92,94,89,90,94
O=c1oc(-c2cccc(Cl)c2)nc2c1cnn2-c1ccccc1,208*[may fluoresce violet],57,23,101,?
COCCNC(=O)C(=O)Nc1cc2c3c(c1)CC(=O)N3CCC2,226*[may fluoresce violet],61,18,89,?
CCOC(=O)N1CCN(c2ccnc3cc(Cl)ccc23)CC1,100,104,104,94,105
Cn1ccc(NC(=O)c2ccc(Cl)cc2)n1,+[may fluoresce green],i,+[may fluoresce green],+[may fluoresce green],+[may fluoresce green]
COC(=O)c1cc(-c2c(-c3ccc4c(c3)OCO4)noc2-c2ccsc2)cc([N+](=O)[O-])c1,86,102,89,102,98
Cc1cc(NC(=O)CSc2nnc(Nc3ccccc3)s2)no1,102,100,102,99,101
CCN1CCN(C(=O)C2CCN(c3nnc(C)c4c(C)n(-c5ccc(C)cc5)nc34)CC2)CC1,140,107,97,143,156*
CC(=O)C1=C(C)Nc2ncnn2C1c1ccccc1OCc1ccccc1 (stereo unspecified),304*[may fluoresce violet],46*[may fluoresce violet],/,101,?
Cc1c(NC(=O)/C=C/c2cn(-c3ccccc3)nc2-c2ccccc2)c(=O)n(-c2ccccc2)n1C,175*[may fluoresce violet],64,/,87,?
Cc1nn(C(C)C(=O)c2cccc(Cl)c2)c(C)c1[N+](=O)[O-] (stereo unspecified),113,104,98,104,105
CCOc1ccccc1C(=O)N1c2ccccc2Sc2ccccc21,233*[may fluoresce violet],/,25,82,?
O=C(Cc1ccc(-c2ccccc2)cc1)OCC(=O)N1CCCC1=O,95,92,87,163*,79
CSCC[C@H](NC(=O)c1ccc(Br)o1)c1nnc2ccccn12,144,42*[may fluoresce violet],15,88,?
O=c1[nH]ncn1-c1ccccc1C(F)(F)F,103,103,105,91,104
O=c1ccc(-c2ccccc2)nn1Cc1ccccc1,102,100,97,103,94
CCc1cc(=O)oc2c(CNCc3ccc(OC)cc3OC)c(O)c(Cl)cc12,407*[may fluoresce violet],69,17,90,?
COc1cccc(/C=C2\C(=O)C(=O)c3ccccc32)c1,102,97,103,125,99
COc1ccc(/C=C/C(=O)C2CC2)cc1COc1c(C)cccc1C,92,42*[may fluoresce violet],?,115,?
Cc1ccc(Cl)cc1N1CCN(C(=O)CSc2ccsc2[N+](=O)[O-])CC1,184*,98,97,117,98
CS(=O)(=O)N1CCc2cc(C(=O)Nc3ccc(COCC(F)(F)F)cc3)ccc21,159,112,103,116,155*
SMILES,MEP2 TOR yeast,RPL19A-GFP yeast,AGP1 TOR yeast,LAP4 TOR yeast,CIT2-GFP yeast
Cc1ccc(C(=O)OC2CCN(c3ccc([N+](=O)[O-])cc3)CC2)cc1,239*[may fluoresce violet],42*[may fluoresce violet],?,?,?
O=C(C1CC1)N1CCc2cc(S(=O)(=O)N3CCN(c4ccccc4)CC3)ccc21,164,14*[may fluoresce violet],?,80,?
Cc1cc(=O)oc2c(C(=O)/C=C\c3cccs3)c(O)ccc12,92,104,96,152*,93
Cc1ccc(N=Nc2ccc(O)c3ncccc23)cc1C,107,103,94,132,102
COc1ccc(NC(=O)COC(=O)c2ccco2)c([N+](=O)[O-])c1,202*,122,113,145,217*
CCOc1cc(/C=C2\N=C(C)OC2=O)cc(Cl)c1OCC(=O)OC,96,103,96,170*,106
O=C(NNC(=O)c1ccccc1OCc1ccccc1Cl)c1csc(N2CCOCC2)n1,107,101,103,108,100
COc1ccc(C(=O)/C(=C/O)N=Nc2ccc(F)cc2)cc1,99,94,96,172*,77
CNC(=O)N(O)C1N(/N=C/c2c(F)cccc2Cl)C(=S)SC1(C)C (stereo unspecified),244*[may fluoresce violet],56,15,72,?
Cc1nn(CC(=O)NCCN2CCOCC2)c(=O)c2ccccc12,102,101,100,92,87
O=C(O)c1ccccc1C(=O)N1N=C(c2ccccc2)CC1c1ccccc1O (stereo unspecified),101,102,94,91,98
COc1ccc(-c2cc(=O)n(-c3nc4ccccc4[nH]3)[nH]2)cc1,102,81,78,181*,88
O=C(CCS(=O)(=O)c1ccc(Br)s1)NC1CCCCCC1,448*[may fluoresce violet],61,23,74,?
Cc1ccc(S(=O)(=O)NC(C)C(=O)OCC(=O)N(C)c2ccccc2)cc1 (stereo unspecified),103,102,102,97,96
CCOC(=O)c1nn(-c2ccc(OCC)cc2)c2nc(-c3cccc(OC)c3)c(C#N)c(=O)n12,106,106,98,99,104
Cc1ccc(C)c(S(=O)(=O)/N=C2\C=C(NS(=O)(=O)c3ccccc3)C(=O)c3ccccc32)c1,99,99,96,91,94
COc1ccc2ccccc2c1/C=N/Nc1cccc(C(=O)O)c1,114,102,91,166*,92
CNC(=O)C(=O)NCC1CCCN1S(=O)(=O)c1cccs1 (stereo unspecified),106,105,114,107,109
Cc1cc(C=C2C(=O)c3ccccc3C2=O)c(C)n1-c1cccc(C(=O)O)c1,214*,104,83,123,106
COc1ccc([C@H]2CC(=O)C=C(c3ccc4ncccc4c3)C2)cc1,91,95,71,123,84
Cn1ccc(NC(=O)c2ccc(Cl)cc2Cl)n1,95,95,94,98,88
COC(=O)c1cccc(N(CC(=O)NC2CCCCC2)C(=O)CNC(=O)c2cccs2)c1,95,95,94,106,94
Cc1ccc(F)cc1NC(=O)N1CCNC(=O)C1CC(=O)Nc1cc(Cl)ccc1Cl (stereo unspecified),103,91,115,118,154*[may fluoresce green]
Cc1ccc(/C=C/C(=O)NC2CCCCCCC2)o1,82,101,85,170*,87
Cc1cc(S(=O)(=O)c2ccc([N+](=O)[O-])cn2)ccc1Br,85,81,87,147,91
Cc1cc(=O)[nH]c(-n2nc(C)cc2C)n1,94,100,91,173*,92
COc1cccc(/C=N/NC(=O)c2ccoc2C)c1,322*[may fluoresce violet],62,?,104,?
